Data on 14 compounds can be found in PubChem BioAssay.

SMILES strings stand for the structures. Active and inactive are the calls of the source.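 The calls were made as follows, unless noted: active = fluorescence slope higher than the sample average by over 3 SD (cut at about -0.22 in these data, passing the limit was not always enough); inactive = the rest.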

Assay [1] in a line: inhibitors of TNFa-induced NFkB p65 translocation, primary screen, imaging, HUVEC, MLSMR starter and 10KST1 sets (AID 438;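 active = inhibition above 20% together with a positive visual image hit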;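 also: compound added about 3h40 before a 20 min TNFalpha stimulation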;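 as to inhibition: signal is the nuclear over cytoplasmic p65 intensity ratio per well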). The settings on record: HUVEC TNFa-induced p65 nuclear translocation; cell count: measured here: nuclei count (cytotoxicity indicator), at 2.08 µM; inhibition: at 2 µM, stronger effect = higher value, 0% TNFa-plus-vehicle, 100% no-TNFa wells.
The nature of assay [2]: reduction of polyQ htt aggregates in cells – imaging, exon1htt(103Q)mCFP cells, high-content imaging, primary screen (AID 483;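 active = visual image review flags a hit and inhibition of aggregation exceeds 20%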;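 also: compound exposure lasted 3 days before fixation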;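 as to nuclei count: percent of the per-plate median nuclei count of sample wells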). Conditions: exon1htt(103Q)mCFP cell line, aggregate imaging, at 2 µM; inhibition of aggregation: stronger effect = higher value; nuclei count: measured here: cell count, toxicity.
The nature of assay [3]: endothelial E-selectin expression blockers – imaging, HUVEC, immunofluorescence, MLSMR starter and 10KST1 sets, primary screen (AID 487;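 active = visually confirmed hit in the image check and inhibition above 20%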;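 as to inhibition: signal is fraction of cell area covered by stained E-selectin grains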;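 as to nuclei count: 100% = median nuclei count of all wells on the same plate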). The settings on record: HUVEC TNFalpha-induced E-selectin immunofluorescence imaging, at 2 µM; inhibition: stronger effect = higher value; nuclei count: measured here: cell number, toxicity.
Assay [4] concerns the target Voltage-gated potassium channel subunit beta-2 (Rattus norvegicus) (UniProt P62483). Put plainly: inhibitors of rat Kvbeta2 reductase activity – biochemical, NADPH fluorescence, primary screen (AID 622).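 Also: slope of raw intensity against log time taken from 70 to 1610 s.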 Conditions: recombinant KvBeta, 4-cyanobenzaldehyde reduction, at 10 µM, stronger effect = higher value.
Assay [5] shares this target. Nature of the assay: enhancers of rat Kvbeta2 NADPH turnover – biochemical, NADPH fluorescence, primary screen (AID 623;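 active = NADPH fluorescence slope more negative than the mean of all samples by about 3 SD, 99.7% confidence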;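 also: fluorescence intensity change per second fitted from 20 to 320 s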). Conditions: Recombinant KvBeta, NADPH fluorescence decrease slope, 10 min; at 10 µM; stronger effect = lower value.
The target in assay [6] is Alpha-2C adrenergic receptor (Homo sapiens) (UniProt P18825). Nature of the assay: compounds altering alpha2C-coupled GIRK flux – cell-based, HEK293 alpha2C/GIRK1/2, thallium flux, primary screen (AID 624;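 active = fluorescence slope after compound addition differing from the mean of all screened samples at 99.7% confidence, in either direction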;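 also: slope of fluorescence ratio to pre-addition baseline per second over 15 to 24 s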). The settings on record: thallium flux BTC fluorescence, at 10 µM, actives lie on both sides.
Chain of Alpha-2C adrenergic receptor (Homo sapiens) (P18825 whole entry, looked up): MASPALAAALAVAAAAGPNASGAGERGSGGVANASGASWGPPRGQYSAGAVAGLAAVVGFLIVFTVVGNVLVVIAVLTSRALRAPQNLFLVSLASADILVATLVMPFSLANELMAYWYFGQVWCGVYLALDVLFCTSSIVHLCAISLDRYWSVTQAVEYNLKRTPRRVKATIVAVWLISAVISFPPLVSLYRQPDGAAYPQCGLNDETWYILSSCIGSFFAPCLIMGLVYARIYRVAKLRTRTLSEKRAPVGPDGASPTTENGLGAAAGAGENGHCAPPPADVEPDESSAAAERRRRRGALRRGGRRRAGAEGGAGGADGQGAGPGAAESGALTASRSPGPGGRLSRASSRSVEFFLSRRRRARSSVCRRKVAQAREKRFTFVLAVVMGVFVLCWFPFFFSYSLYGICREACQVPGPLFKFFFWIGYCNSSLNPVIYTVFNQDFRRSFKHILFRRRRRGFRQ
Assay [7] is described as follows: blockers of RIG-like receptor reporter activation – cell-based, Sendai virus stimulus, luciferase, 10K MLSCN set, TLR/RLR signaling modifier project, primary screen (AID 602276;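 active = inhibition at or above 50% at 10 µM; inactive = inhibition below 50%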;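 also: firefly luciferase from ISG56 promoter only with Renilla not read in this screen; 0% = Sendai virus plus DMSO and 100% = medium plus DMSO without virus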). Conditions: HEK293 RL24 IRF3 luciferase reporter, at 10 µM, stronger effect = higher value.
Assay [8] is described as follows: TLR3 IRF3 reporter activation blockers – cell-based, poly I:C stimulus, luciferase, 10K MLSCN set, primary screen (AID 602277;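 active = inhibition of the reporter signal at or above 50%; inactive = inhibition below 50%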). Conditions: HEK293-TLR3 RL24 IRF3 luciferase reporter, at 10 µM, stronger effect = higher value.

Chain of Voltage-gated potassium channel subunit beta-2 (Rattus norvegicus) (P62483 whole entry, looked up): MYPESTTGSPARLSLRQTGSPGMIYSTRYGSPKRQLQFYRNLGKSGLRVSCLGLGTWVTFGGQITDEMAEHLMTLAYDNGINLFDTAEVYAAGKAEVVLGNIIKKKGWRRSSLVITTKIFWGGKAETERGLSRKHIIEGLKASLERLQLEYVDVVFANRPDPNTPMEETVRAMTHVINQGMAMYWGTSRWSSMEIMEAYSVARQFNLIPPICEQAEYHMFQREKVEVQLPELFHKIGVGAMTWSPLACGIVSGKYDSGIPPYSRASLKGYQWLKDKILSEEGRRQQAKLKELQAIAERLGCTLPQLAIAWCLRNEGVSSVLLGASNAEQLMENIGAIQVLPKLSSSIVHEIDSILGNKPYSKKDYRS

Regarding `CCCCCc1c(C)nc(N2CCc3ccccc32)[nH]c1=O`, in assay [1], the cell count was 398. The inhibition in assay [1] was -2.2% (inactive); in assay [3] it was -5.8% (inactive); in assay [7], 13.9% (inactive); in assay [8], -33.8% (inactive). The inhibition of aggregation in assay [2] is -1.3% (inactive). The nuclei count stood at 112% in assay [2] and 89.4% in assay [3]. Further, the fluorescence slope in assay [4] was -0.609 (inactive). In addition, in assay [5], the NADPH fluorescence slope was 1.7e-05 (inactive). Besides, the slope in assay [6] was 0.00814 (inactive).

Consider `Cc1ccsc1C(C(=O)NC1CCCCC1)N(C(=O)Cc1cccs1)C1CC1` (centres undefined), for which the cell count in assay [1] was determined as 500. In addition, the inhibition is 0% (inactive) in assay [1], -62.9% (inactive) in assay [3], 15.2% (inactive) in assay [7] and 36% (inactive) in assay [8]. Also, the inhibition of aggregation in assay [2] is 16.1% (inactive). In addition, the nuclei count came out at 86.8% in assay [2] and 94.1% in assay [3]. In addition, the fluorescence slope in assay [4] is -0.35 (inactive). Moreover, the NADPH fluorescence slope in assay [5] is -4.8e-05 (inactive). Besides, in assay [6], the slope was 0.00468 (inactive).

Turning to `CC(=O)c1cccc(NC(=O)CCOc2ccccc2)c1`, in assay [1], the cell count came out at 580. The inhibition in assay [1] is 7.4% (inactive); in assay [3], 1.3% (inactive); in assay [7] it was -37.6% (inactive); in assay [8] it was -83.6% (inactive). Moreover, the inhibition of aggregation in assay [2] was 6% (inactive). Also, the nuclei count in assay [2] was 101%; in assay [3], 119%. In addition, the fluorescence slope in assay [4] was -0.428 (inactive). In addition, the NADPH fluorescence slope in assay [5] is 4.3e-05 (inactive). Besides, the slope in assay [6] was 0.00322 (inactive).

For the compound `CCOC(=O)C(C)Sc1nnc(Cc2cc(=O)[nH]c(=O)[nH]2)n1-c1ccc(Cl)cc1` (centres undefined), the cell count in assay [1] is 817. Besides, the inhibition was -6.8% (inactive) in assay [1], -37.1% (inactive) in assay [3], 15.5% (inactive) in assay [7] and 12% (inactive) in assay [8]. The inhibition of aggregation in assay [2] was 4.6% (inactive). In addition, the nuclei count in assay [2] was determined as 107%; in assay [3] it was 99.1%. The fluorescence slope in assay [4] was -0.615 (inactive). In addition, the NADPH fluorescence slope in assay [5] is 5.1e-06 (inactive). The slope in assay [6] was 0.00534 (inactive).

Turning to `Cc1ccc(-c2noc(CCC(=O)NCCc3ccccc3Cl)n2)cc1`, the cell count in assay [1] came out at 287. In addition, the inhibition was -1.2% (inactive) in assay [1], 5.2% (inactive) in assay [3], 10.3% (inactive) in assay [7] and 21.8% (inactive) in assay [8]. Moreover, the inhibition of aggregation in assay [2] was 19.9% (inactive). For the same compound, the nuclei count in assay [2] is 91%; in assay [3], 88.4%. Moreover, the fluorescence slope in assay [4] is -0.409 (inactive). Also, in assay [5], the NADPH fluorescence slope was -3.6e-05 (inactive). In assay [6], the slope is 0.00258 (inactive).

On to `Cn1cc(Br)c(C(=O)NC2CCCCC2)n1`, for which, in assay [1], the cell count came to 483. Further, the inhibition in assay [1] was -5.1% (inactive); in assay [3], -145% (inactive); in assay [7], 7.35% (inactive); in assay [8], 5.88% (inactive). Moreover, in assay [2], the inhibition of aggregation was -0.3% (inactive). Besides, the nuclei count is 105% in assay [2] and 238% in assay [3]. In addition, in assay [4], the fluorescence slope was -0.408 (inactive). Also, the NADPH fluorescence slope in assay [5] is 1.7e-05 (inactive). Besides, the slope in assay [6] is 0.00924 (inactive).

On to `Cc1cc(NS(=O)(=O)c2ccccc2)no1`, for which the cell count in assay [1] is 662. Further, the inhibition in assay [1] is -5.5% (inactive); in assay [3], -72.8% (inactive); in assay [7], 11.7% (inactive); in assay [8], 28.5% (inactive). The inhibition of aggregation in assay [2] is -5.5% (inactive). The values for the nuclei count in assay [2] and in assay [3] were 97% and 122%, respectively. The fluorescence slope in assay [4] was -0.56 (inactive). In addition, the NADPH fluorescence slope in assay [5] is -5.2e-05 (inactive). In addition, in assay [6], the slope is 0.00728 (inactive).

For the compound `CN(C)c1oc(-c2ccccc2F)nc1C#N`, the cell count in assay [1] came out at 576. The inhibition was 5.5% (inactive) in assay [1], -56.7% (inactive) in assay [3], -3.37% (inactive) in assay [7] and -12.5% (inactive) in assay [8]. In addition, the inhibition of aggregation in assay [2] was 10.1% (inactive). In addition, the nuclei count is 104% in assay [2] and 111% in assay [3]. Also, in assay [4], the fluorescence slope was -0.355 (inactive). In assay [5], the NADPH fluorescence slope is -1.3e-05 (inactive). Moreover, in assay [6], the slope was 0.00727 (inactive).

For `O=C1CC(c2ccccc2)Cc2nc(N3CCc4ccccc43)ncc21` (centres undefined), in assay [1], the cell count stood at 403. Besides, the inhibition in assay [1] was 1.2% (inactive); in assay [3], -134% (inactive); in assay [7], 9.74% (inactive); in assay [8], 2.35% (inactive). For the same compound, the inhibition of aggregation in assay [2] was -14.1% (inactive). Further, the nuclei count was 95.7% in assay [2] and 183% in assay [3]. Further, the fluorescence slope in assay [4] was -0.0564 (inactive). The NADPH fluorescence slope in assay [5] was -1.7e-05 (inactive). Besides, the slope in assay [6] is 0.00498 (inactive).

For the compound `COc1ccc(C)cc1-n1nnnc1SCC(=O)Nc1cc(C)on1`, the cell count in assay [1] was found to be 452. Besides, the inhibition is 2.5% (inactive) in assay [1], -330% (inactive) in assay [3], 2.92% (inactive) in assay [7] and 12.5% (inactive) in assay [8]. Also, the inhibition of aggregation in assay [2] is -18% (inactive). The figures for the nuclei count in assay [2] and in assay [3] were 96.7% and 150%, respectively. For the same compound, the fluorescence slope in assay [4] is -0.6 (inactive). Moreover, the NADPH fluorescence slope in assay [5] was -3.5e-05 (inactive). The slope in assay [6] is 0.00592 (inactive).

In the case of `CC(NC(=O)c1cc2c(=O)n(C)c3ccccc3c2n1C)c1ccc2c(c1)OCCO2` (centres undefined), the cell count in assay [1] stood at 798. In addition, the inhibition in assay [1] is -4.4% (inactive); in assay [3], -41.1% (inactive); in assay [7], 4.73% (inactive); in assay [8] it was 4.98% (inactive). The inhibition of aggregation in assay [2] was 3.3% (inactive). The nuclei count in assay [2] was determined as 139%; in assay [3] it was 107%. In addition, the fluorescence slope in assay [4] was -0.623 (inactive). Moreover, in assay [5], the NADPH fluorescence slope was -2.2e-05 (inactive). In addition, the slope in assay [6] was 0.00677 (inactive).

For `COC(=O)C1=C(C)OC(N)=C(C#N)C1c1c(C)nn(-c2ccccc2)c1Cl` (centres undefined), the cell count in assay [1] turned out to be 798. Moreover, the inhibition was 3.8% (inactive) in assay [1], -33.5% (inactive) in assay [3], -88.9% (inactive) in assay [7] and -11.8% (inactive) in assay [8]. The inhibition of aggregation in assay [2] is 12.3% (inactive). In addition, the results for the nuclei count in assay [2] and in assay [3] were 107% and 126%, respectively. The fluorescence slope in assay [4] was -0.524 (inactive). For the same compound, the NADPH fluorescence slope in assay [5] was 1e-05 (inactive). The slope in assay [6] is 0.00643 (inactive).

For `O=C(Nc1ccccn1)N1CCOCC1`, the cell count in assay [1] was found to be 319. Moreover, the inhibition in assay [1] was 9.3% (inactive); in assay [3], -70.8% (inactive); in assay [7], 1.79% (inactive); in assay [8] it was 0.112% (inactive). Besides, the inhibition of aggregation in assay [2] was 10.6% (inactive). Also, the values for the nuclei count in assay [2] and in assay [3] were 95.2% and 114%, respectively. Also, the fluorescence slope in assay [4] was -0.303 (inactive). In addition, the NADPH fluorescence slope in assay [5] is -5e-05 (inactive). The slope in assay [6] is 0.00596 (inactive).

In the case of `Cc1ccc(CNc2cc(-c3nn4c(C)nnc4s3)ccc2C)s1`, the cell count in assay [1] was 679. Besides, the inhibition was 8.6% (inactive) in assay [1], -76.3% (inactive) in assay [3], 5.73% (inactive) in assay [7] and 13.7% (inactive) in assay [8]. Moreover, the inhibition of aggregation in assay [2] is -34.9% (inactive). Besides, the nuclei count came out at 2.1% in assay [2] and 102% in assay [3]. Further, the fluorescence slope in assay [4] was -0.444 (inactive). In assay [5], the NADPH fluorescence slope was -1.1e-05 (inactive). Moreover, in assay [6], the slope was 0.00646 (inactive).
